Results on 37 molecules are retold here after PubChem BioAssay (NCI).

The nature of test [1]: NCI Yeast Anticancer Drug Screen. Data for the rad50 strain (AID 155).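 Also: 0% = growth of vehicle-only cultures of the same strain.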 To be noted: S. cerevisiae rad50 strain growth inhibition; at 50.0 µM; hits give high values. The method, boiled down: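 Growth of the mutant yeast was measured after compound exposure and referenced to vehicle-treated cultures.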
Test [2] in a line: NCI Yeast Anticancer Drug Screen. Data for the mec2-1 strain (AID 157). The note with it: S. cerevisiae mec2-1 strain, at 50.0 µM, hits give high values. The method, boiled down:
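Cells of the genetically defined mec2-1 yeast strain are incubated with test compound. Inhibition of growth is calculated against vehicle-treated controls.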

Test [3] is described as follows: NCI Yeast Anticancer Drug Screen. Data for the sgs1 mgt1 strain (AID 161).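 Also: 0% = growth of cultures given vehicle only.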 The note with it: S. cerevisiae sgs1 mgt1 strain, at 50.0 µM, hits give high values. A digest of the protocol:
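Inhibition of yeast growth, normalised to vehicle-treated controls, is reported for a strain bearing genetic alterations in DNA damage repair.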

Test [4] in a line: NCI Yeast Anticancer Drug Screen. Data for the cln2 rad14 strain (AID 165).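 Also: 0% = growth equal to vehicle treated cultures.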 To be noted: S. cerevisiae cln2 rad14 strain, at 50.0 µM, hits give high values. A digest of the protocol: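 The screen exposed genetically defined yeast (cln2 rad14) to test compounds and scored growth inhibition relative to vehicle-treated controls.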
Test [5] is described as follows: NCI Yeast Anticancer Drug Screen. Data for the bub3 strain (AID 167). The note with it: S. cerevisiae bub3 mutant strain, at 50.0 µM, hits give high values. A digest of the protocol:
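Whole-cell yeast assay. The mutant strain was incubated with compounds, and growth inhibition was determined by comparison with vehicle-treated cells.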

A short description of test [6]: NCI Yeast Anticancer Drug Screen. Data for the mlh1 rad18 strain (AID 175). The note with it: S. cerevisiae mlh1 rad18 strain growth inhibition; at 50.0 µM; hits give high values. A digest of the protocol:
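Compound-treated yeast growth, normalised to vehicle controls. Strain bears defined DNA repair mutations.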

SMILES strings stand for the structures. About 79,000 compounds went through this panel and 15% of them were active in at least one assay; those are over-represented in the sample as a whole. A number with no mark means an inactive call. Active and inactive are the calls of the source. Rule as the data show it: active = growth inhibition above about 70%; inactive = the rest.

Turning to `COc1ccc2c(c1OC)C[N+]1(C)CCc3cc4c(cc3C1=C2)OCO4` (configuration not stated), the growth inhibition in test [1] was 21.6%; in test [2], -0.5%; in test [3] it was -12.8%; in test [4], -1.95%; in test [5], -2.2%; in test [6], -2%.

As to `COC(=O)C1=COC(C)[C@H]2CN3CCc4c([nH]c5cc(OC)ccc45)C3CC12` (some centres not stated), the growth inhibition in test [1] was -0.6%; in test [2], -9.95%; in test [3], -7.65%; in test [4] it was 0.9%; in test [5] it was -12.8%; in test [6], -9.1%.

On to `O=P(c1ccccc1)(c1ccccc1)c1ccccc1.O=P(c1ccccc1)(c1ccccc1)c1ccccc1.O=S(=O)(O)O.[Fe]`, for which the growth inhibition in test [1] is -8.3%; in test [2], 3.45%; in test [3] it was 9.35%; in test [4], 17.6%; in test [5] it was 23.6%; in test [6], 8.2%.

For the molecule `CC1(C)OC2OCCC(N=[N+]=[N-])C2O1` (configuration not stated), the growth inhibition in test [1] is 0.85%; in test [2], -5.35%; in test [3], -0.95%; in test [4], -29.8%; in test [5], -0.75%; in test [6] it was -4.4%.

Consider `O=C1NCN(c2ccccc2)C12CCN(CCCS(=O)(=O)c1ccccc1)CC2`, for which the growth inhibition in test [1] was -22.4%; in test [2], -13.6%; in test [3] it was -9.55%; in test [4], -22.6%; in test [5], 3.5%; in test [6], -18%.

As for `C[As+](c1ccccc1)(c1ccccc1)c1cccc2ccccc12`, the growth inhibition was 10.2% in test [1]; 38.9% in test [2]; 21.2% in test [3]; -10.1% in test [4]; 26.1% in test [5]; 34.3% in test [6].

With `S=[As](c1ccc(-c2ccccc2)cc1)(c1ccc(-c2ccccc2)cc1)c1ccc(-c2ccccc2)cc1`, the growth inhibition in test [1] was -10.7%; in test [2], -5.55%; in test [3], -39.5%; in test [4], -19.6%; in test [5], -13.6%; in test [6] it was -18.2%.

For `CCOP(=O)(NCc1ccccc1)c1ccc(N)cc1` (configuration not stated), the growth inhibition is 6.05% in test [1]; -6.45% in test [2]; 7.65% in test [3]; 1.95% in test [4]; -0.5% in test [5]; 7.15% in test [6].

For `CCOC(=O)C(CC)(CC)C(=O)OCC`, the growth inhibition was -18.9% in test [1]; -2.3% in test [2]; -29.6% in test [3]; -38% in test [4]; -12.4% in test [5]; 4% in test [6].

On to `O=[As](O)(O)Cc1ccccc1`, for which the growth inhibition in test [1] is 3.75%; in test [2], 2.45%; in test [3] it was -9.6%; in test [4], -16.6%; in test [5] it was -2.55%; in test [6], -22.8%.

With `CCOP(=S)(OCC)S/C(C(=O)NC)=C(/C)O`, the growth inhibition in test [1] is 64.2%; in test [2], 22.9%; in test [3] it was 35.4%; in test [4], 65.1%; in test [5], 55.5%; in test [6], 79.7% (active).

`[C-]#[O+].[C-]#[O+].[C-]#[O+].[Cr].c1ccc([PH+](CC[As](c2ccccc2)c2ccccc2)CC[As](c2ccccc2)c2ccccc2)cc1`: the growth inhibition was 5.45% in test [1]; -7.65% in test [2]; 27.7% in test [3]; 2.6% in test [4]; 11.1% in test [5]; 38.9% in test [6].

Turning to `CC1(C)N=C(N)N=C(N)N1c1ccc(CCC(=O)Nc2ccc(S(=O)(=O)F)cc2)cc1`, the growth inhibition in test [1] is 27.6%; in test [2], 87.3% (active); in test [3] it was 76.8% (active); in test [4] it was -28.8%; in test [5], -0.55%; in test [6] it was 54.1%.

`FC(F)(F)c1ccc(Cl)c(NC2=NCCCS2)c1`: the growth inhibition is -7.85% in test [1]; -0.35% in test [2]; 2.15% in test [3]; 2.05% in test [4]; 0.4% in test [5]; -3.6% in test [6].

Turning to `Oc1ccccc1C=NCCN=Cc1ccccc1O.[Zn+2]`, the growth inhibition in test [1] was -29.2%; in test [2] it was -2.2%; in test [3], -25.1%; in test [4], -53.8%; in test [5] it was -7.8%; in test [6], -17.9%.

In the case of `CC(C)CCON=O`, the growth inhibition is -11.3% in test [1]; -9.4% in test [2]; -28.2% in test [3]; -9.05% in test [4]; -13.1% in test [5]; -35.6% in test [6].

As for `O=C1NC2C(=CC(O)C(O)C2O)c2cc3c(cc21)OCO3` (configuration not stated), the growth inhibition is 29.9% in test [1]; 44.2% in test [2]; 35.8% in test [3]; 47.1% in test [4]; 39.1% in test [5]; 37.2% in test [6].

As to `CC1=C(C)C(=O)OC(C(C)(O)C2(O)CCC3(O)C4CC(Cl)C5(O)C(O)C=CC(=O)C5(C)C4CCC32C)C1` (configuration not stated), the growth inhibition is 7.8% in test [1]; -37.3% in test [2]; -18.7% in test [3]; -3.2% in test [4]; -15.9% in test [5]; -52.2% in test [6].

With `Cc1cc(=O)oc2cc(OC(=O)N(C)C)c(Cl)cc12`, the growth inhibition was -0.5% in test [1]; -11.3% in test [2]; 17.4% in test [3]; 24.4% in test [4]; 18.2% in test [5]; 10.3% in test [6].

For the molecule `O=C1NC(=O)C(=C/C=C/c2ccccc2)C(=O)N1`, the growth inhibition in test [1] is 34.2%; in test [2], -3.5%; in test [3], 18.6%; in test [4], 16.4%; in test [5], 10.5%; in test [6], -2.25%.

Consider `CC(=O)Cc1c[nH]c2ccccc12`, for which the growth inhibition was -25.2% in test [1]; -41.3% in test [2]; -9.35% in test [3]; -1.5% in test [4]; -28.2% in test [5]; -25.2% in test [6].

As for `C[CH2][Sn](/[CH]=C\CO)([CH2]C)[CH2]C`, the growth inhibition in test [1] is 63%; in test [2] it was 77.8% (active); in test [3], 85.2% (active); in test [4], 43.8%; in test [5] it was 93.6% (active); in test [6], 94.6% (active).

Take `Cc1ccc(N=C(C(c2ccccc2)c2ccccc2)N(CCCl)CCCl)cc1`: the growth inhibition in test [1] is 24.2%; in test [2] it was 3.45%; in test [3], 19.9%; in test [4], 13.3%; in test [5], 18.1%; in test [6] it was 24.1%.

Consider `CC1OC(OC2C(O)C(O)C(O)C(O)C2O)C(N)CC1N=C(N)C(=O)O` (configuration not stated), for which the growth inhibition in test [1] was 12.5%; in test [2], 3.6%; in test [3], -18.1%; in test [4], -34.5%; in test [5], -0.35%; in test [6], 23.6%.

In the case of `NC1CN2CCC1CC2` (configuration not stated), the growth inhibition in test [1] is 9.35%; in test [2], -7.65%; in test [3], -14.6%; in test [4], 11.8%; in test [5], -8.55%; in test [6], 1.15%.

For `CC(=O)c1ccccc1N=Nc1ccc(N(CCCl)CCCl)cc1C`, the growth inhibition is 13.5% in test [1]; 19.7% in test [2]; 12.9% in test [3]; 0.95% in test [4]; 20.5% in test [5]; 31.4% in test [6].

Take `CN(C)C1CCNCC1`: the growth inhibition in test [1] was 19.7%; in test [2], 5.2%; in test [3] it was 17%; in test [4] it was 4.75%; in test [5] it was 4.6%; in test [6] it was -1.5%.

`O=[N+]([O-])c1cc(S(=O)(=O)F)cc(Cl)c1S`: the growth inhibition in test [1] was 98.9% (active); in test [2], 99% (active); in test [3], 98.8% (active); in test [4], 90.5% (active); in test [5], 98.8% (active); in test [6], 98.8% (active).

Turning to `O=C1CCCN1`, the growth inhibition was -8.1% in test [1]; -1.7% in test [2]; 3.1% in test [3]; -4.85% in test [4]; -0.2% in test [5]; -11.7% in test [6].

Take `C[CH2][Pb]([Br])([CH2]C)[CH2]C`: the growth inhibition in test [1] is -17.7%; in test [2], -1.4%; in test [3] it was -5.85%; in test [4], -14.1%; in test [5], -4.15%; in test [6], -1.45%.

Regarding `CC(C)CCCC(C)C1CCC2C3CC=C4CC([Se][As](C)C)CCC4(C)C3CCC12C` (configuration not stated), the growth inhibition in test [1] was 11.1%; in test [2], -0.1%; in test [3] it was 8.55%; in test [4], 14.7%; in test [5] it was 0.6%; in test [6], -7.4%.

For the molecule `[CH-]=C([CH2-])C.[Ni][Br].c1ccc([PH+](c2ccccc2)c2ccccc2)cc1`, the growth inhibition in test [1] is 35.5%; in test [2], 2.9%; in test [3] it was 26.6%; in test [4] it was -8.85%; in test [5], -4.6%; in test [6] it was -1.75%.

As to `CN1CCN(C)C12C=c1ccccc1=CC21CC1`, the growth inhibition is 5.05% in test [1]; -15.9% in test [2]; -45.6% in test [3]; -2.65% in test [4]; -39.9% in test [5]; -8.15% in test [6].

For `CC(=O)C1CCC2C3CCC4CC(O)CCC4(C)C3CCC12C` (configuration not stated), the growth inhibition is 6.2% in test [1]; -59% in test [2]; 16.8% in test [3]; 26.8% in test [4]; 10% in test [5]; -7.3% in test [6].

As to `O=C(c1ccccc1)C1CN(C2CCCC2)C1c1ccccc1` (configuration not stated), the growth inhibition in test [1] was -10.2%; in test [2], 7.6%; in test [3], -1.55%; in test [4], -27.3%; in test [5], 10.4%; in test [6], 16.1%.

As to `CCCOC(=O)c1ccccc1N`, the growth inhibition in test [1] was 6.05%; in test [2], -1.25%; in test [3] it was -1.55%; in test [4], -16.9%; in test [5], -4.75%; in test [6], -19.4%.

As to `N#Cc1ccc(C(Cl)(Cl)Cl)cc1`, the growth inhibition is 1.5% in test [1]; -17.6% in test [2]; -5.8% in test [3]; -25.4% in test [4]; -3.15% in test [5]; -5.65% in test [6].
